T1: RBFOX1 RRM RbFoxmut (Fox-RRM*) (Homo sapiens, UniProt Q9NWB1 109-208, R118D;E147R;N151S;E152T)
T1 sequence: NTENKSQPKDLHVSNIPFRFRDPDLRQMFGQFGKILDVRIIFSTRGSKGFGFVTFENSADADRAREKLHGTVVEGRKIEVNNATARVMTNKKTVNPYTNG

B1: UCUGGGU (DNA:RNA)
RNA: GGGAGACCGGAAUUCAGAUUGUCCUCUGGGUUUAAAUCCCGUCGUAGCCACCA
DNA 1: CAATCTGAATTCCGGTCTCCC
DNA 2: TGGTGGCTACGACGGGATT
B2: GUGGUUC (DNA:RNA)
RNA: B1 RNA with U25G, C26U, U27G, G29U, G30U, U31C
DNA 1: CAATCTGAATTCCGGTCTCCC
DNA 2: TGGTGGCTACGACGGGATT
B3: AGCGCCG (DNA:RNA)
RNA: B1 RNA with U25A, C26G, U27C, G29C, G30C, U31G
DNA 1: CAATCTGAATTCCGGTCTCCC
DNA 2: TGGTGGCTACGACGGGATT
B4: ACACACC (DNA:RNA)
RNA: B1 RNA with U25A, U27A, G28C, G29A, G30C, U31C
DNA 1: CAATCTGAATTCCGGTCTCCC
DNA 2: TGGTGGCTACGACGGGATT
B5: UGUGUAA (DNA:RNA)
RNA: B1 RNA with C26G, G29U, G30A, U31A
DNA 1: CAATCTGAATTCCGGTCTCCC
DNA 2: TGGTGGCTACGACGGGATT
B6: CAACCGG (DNA:RNA)
RNA: B1 RNA with U25C, C26A, U27A, G28C, G29C, U31G
DNA 1: CAATCTGAATTCCGGTCTCCC
DNA 2: TGGTGGCTACGACGGGATT
B7: CUACAAU (DNA:RNA)
RNA: B1 RNA with U25C, C26U, U27A, G28C, G29A, G30A
DNA 1: CAATCTGAATTCCGGTCTCCC
DNA 2: TGGTGGCTACGACGGGATT
B8: CGGCAAU (DNA:RNA)
RNA: B1 RNA with U25C, C26G, U27G, G28C, G29A, G30A
DNA 1: CAATCTGAATTCCGGTCTCCC
DNA 2: TGGTGGCTACGACGGGATT
B9: UUGGUUU (DNA:RNA)
RNA: B1 RNA with C26U, U27G, G29U, G30U
DNA 1: CAATCTGAATTCCGGTCTCCC
DNA 2: TGGTGGCTACGACGGGATT
B10: CGUUGUA (DNA:RNA)
RNA: B1 RNA with U25C, C26G, G28U, G30U, U31A
DNA 1: CAATCTGAATTCCGGTCTCCC
DNA 2: TGGTGGCTACGACGGGATT
B11: GCAUGUA (DNA:RNA)
RNA: B1 RNA with U25G, U27A, G28U, G30U, U31A
DNA 1: CAATCTGAATTCCGGTCTCCC
DNA 2: TGGTGGCTACGACGGGATT
B12: GUAUGUA (DNA:RNA)
RNA: B1 RNA with U25G, C26U, U27A, G28U, G30U, U31A
DNA 1: CAATCTGAATTCCGGTCTCCC
DNA 2: TGGTGGCTACGACGGGATT
B13: GGAUGUA (DNA:RNA)
RNA: B1 RNA with U25G, C26G, U27A, G28U, G30U, U31A
DNA 1: CAATCTGAATTCCGGTCTCCC
DNA 2: TGGTGGCTACGACGGGATT
B14: CUAUGUA (DNA:RNA)
RNA: B1 RNA with U25C, C26U, U27A, G28U, G30U, U31A
DNA 1: CAATCTGAATTCCGGTCTCCC
DNA 2: TGGTGGCTACGACGGGATT
B15: GUCCGUA (DNA:RNA)
RNA: B1 RNA with U25G, C26U, U27C, G28C, G30U, U31A
DNA 1: CAATCTGAATTCCGGTCTCCC
DNA 2: TGGTGGCTACGACGGGATT
B16: ACAUGUA (DNA:RNA)
RNA: B1 RNA with U25A, U27A, G28U, G30U, U31A
DNA 1: CAATCTGAATTCCGGTCTCCC
DNA 2: TGGTGGCTACGACGGGATT
B17: GCAUAUA (DNA:RNA)
RNA: B1 RNA with U25G, U27A, G28U, G29A, G30U, U31A
DNA 1: CAATCTGAATTCCGGTCTCCC
DNA 2: TGGTGGCTACGACGGGATT
B18: GAAUGUA (DNA:RNA)
RNA: B1 RNA with U25G, C26A, U27A, G28U, G30U, U31A
DNA 1: CAATCTGAATTCCGGTCTCCC
DNA 2: TGGTGGCTACGACGGGATT
B19: GUUUGUA (DNA:RNA)
RNA: B1 RNA with U25G, C26U, G28U, G30U, U31A
DNA 1: CAATCTGAATTCCGGTCTCCC
DNA 2: TGGTGGCTACGACGGGATT
B20: GAUUGUA (DNA:RNA)
RNA: B1 RNA with U25G, C26A, G28U, G30U, U31A
DNA 1: CAATCTGAATTCCGGTCTCCC
DNA 2: TGGTGGCTACGACGGGATT
B21: CGAUGUA (DNA:RNA)
RNA: B1 RNA with U25C, C26G, U27A, G28U, G30U, U31A
DNA 1: CAATCTGAATTCCGGTCTCCC
DNA 2: TGGTGGCTACGACGGGATT

Data on 21 molecules can be found in PMC9911399, “Two distinct binding modes provide the RNA-binding protein RbFox with extraordinary sequence specificity”.

Residue numbers refer to the chain shown, from its start. In all, about 16,000 sequences were measured (“ka relative to ugcaugu”: median about 0.096, highest 2% from about 0.35 on). Many of the other results were omitted from the sample, so the highest values are more common in it than they were.

The target in the experiment is T1, RBFOX1 RRM RbFoxmut (Fox-RRM*). Put plainly: EMSA; HiTS-Eq, 1 nM pool, 10 min; buffer printed only for the single-RNA assays: 10 mM Tris pH 7.5, 150 mM NaCl, 3.4 mM EDTA, 0.001% NP-40, 30 C. The note with it: tags: His6 N-terminal (pET28a); label: 5' 32P. The gist of the method: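 Relative association constants, normalised to the cognate motif, were derived by comparing read counts of each RNA species with those of the control reaction. The RNA sequenced was the free fraction, separated by 8% native PAGE after a 10 min equilibration in 50 µL of 1 nM 5′-radiolabelled RNA (7 randomized nucleotides) with increasing concentrations of purified wild-type or mutant RbFox RRM.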
(In general: A gel shift assay detects complexes by their altered migration in electrophoresis.)
With B1, the binding signal was 0.0963 KA relative to UGCAUGU.
The value for B2 was 0.283 KA relative to UGCAUGU.
The value for B3 was 0.116 KA relative to UGCAUGU; that for B4 was 0.0425 KA relative to UGCAUGU.
Next, B5: 0.111 KA relative to UGCAUGU; B6: 0.0516 KA relative to UGCAUGU; B7: 0.0289 KA relative to UGCAUGU.
For the molecule B8, the binding signal is 0.053 KA relative to UGCAUGU.
The value for B9 was 0.1 KA relative to UGCAUGU; that for B10 was 0.258 KA relative to UGCAUGU.
Next, B11: 1.04 KA relative to UGCAUGU.
Next, B12: 0.63 KA relative to UGCAUGU; B13: 0.285 KA relative to UGCAUGU.
With B14, the binding signal was 0.198 KA relative to UGCAUGU.
Next, B15: 0.12 KA relative to UGCAUGU; B16: 0.2 KA relative to UGCAUGU.
For the molecule B17, the binding signal was 0.169 KA relative to UGCAUGU.
Next, B18: 1.18 KA relative to UGCAUGU; B19: 0.446 KA relative to UGCAUGU; B20: 0.284 KA relative to UGCAUGU.
On to B21, for which the binding signal was 0.202 KA relative to UGCAUGU.
